Each structure is given as a SMILES string. Results filed as inconclusive are left out. A call without a number means that no potency is given here. Values without a mark were called inactive. Activity calls are given as the source filed them. Calls follow the shape of the dose curve; as a rule, active = well fitted cell-killing curve with a large enough effect; inconclusive = small, poorly fitted or top-dose-only effect, or effect the other way; inactive = flat fitted curve, though single readings scatter.
Potency is read from the fitted curve at half-maximal effect.

The subject of the experiment is C33A. The experiment in a line: Primary qHTS to identify gynecologic anti-cancer compounds using libraries of approved drugs and bioactive compounds (AID 1345084). Also: nearly all actives have a fitted effect of over 55% in size. The settings on record: Gynecologic cancer cell panel viability, ATPlite luminescence, 48 h; series mostly up to 57.5 µM. A digest of the protocol:
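Cells, 1,000 per well, plated 16 h, then exposed 48 h at 37 C to compounds. Viability by ATPlite luminescence after 15 min at room temperature.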
For orientation: In qHTS, concentration-response curves come from the screen itself.
With `C=C1[C@@H]2CC[C@@H]3[C@@](CCC4C(C(=O)O)(C(=O)O)C[C@@H](O[C@@H]5O[C@H](CO)[C@@H](O)[C@H](O)[C@H]5OC(=O)CC(C)C)C[C@]43C)(C2)[C@H]1O` (stereo partly drawn), the Potency entry was “inactive”.

In the case of `N[C@@]1(C(=O)O)CC[C@H]2[C@H](C(=O)O)[C@H]21`, the Potency result is “inactive”.

For the compound `C[C@@H]1O[C@@H](O[C@H]2[C@@H]3C=CO[C@@H](O[C@@H]4O[C@H](CO)[C@@H](O)[C@H](O)[C@H]4O)[C@@H]3[C@@]3(CO)O[C@@H]23)[C@H](OC(=O)/C=C/c2ccccc2)[C@H](O)[C@H]1O`, the Potency entry is “inactive”.

For `C[C@@H]1CC[C@]2(C(=O)O[C@@H]3O[C@H](CO)[C@@H](O)[C@H](O)[C@H]3O)CC[C@]3(C)C(=CCC4[C@@]5(C)C[C@@H](O)[C@H](O)[C@](C)(C(=O)O)C5CC[C@]43C)[C@@H]2[C@]1(C)O` (stereo partly drawn), the Potency entry was “inactive”.

As for `C=C1CN(Cc2ccc(C(=O)Nc3ccccc3N)cc2)C(=O)c2ccccc21`, the Potency is 2820 nM (active).

In the case of `COc1ccc(C(=O)n2c(C)c(Cc3cccc(O[C@@H](C)C(=O)O)c3)c3cc(OC(F)(F)F)ccc32)cc1`, the Potency entry was “inactive”.

On to `Cc1ccc([N+](=O)[O-])cc1S(=O)(=O)N(C)/N=C/c1cnc2ccc(Br)cn12`, for which the Potency was 316 nM (active).

As for `C[C@@H]1O[C@@H](O[C@@H]2[C@@H](O)[C@H](O[C@H]3CC[C@@]4(C)C(CC[C@]5(C)C4CC=C4[C@@H]6CC(C)(C)CC[C@]6(C(=O)O[C@@H]6O[C@H](CO)[C@@H](O)[C@H](O)[C@H]6O)CC[C@]45C)C3(C)C)O[C@H](C(=O)O)[C@H]2O)[C@H](O)[C@H](O)[C@H]1O` (stereo partly drawn), the activity change, negative = cytotoxicity was -0.88% [at 11.6 µM].

For the origin of these results see PubChem BioAssay (NCATS).
